Experimental data reported in paper PMC5540273 (PLoS ONE, 2017).

The molecules below were run on RPS6KA4(Kin.Dom.2-C-terminal). Details: concentration: 1 μM, replicates: in singlicate; n = 1.
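Also: KINOMEscan kinase panel screen.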

Row | Compound | %Inh [%]
1 | Cl.O=S(=O)(c1cccc(F)c1)c1ccc(Nc2ncnc3cc(Br)sc23)cc1Cl [GSK306886] | 0
2 | O=C(NCCCN1CCCC1=O)c1cnc(NCc2cc(Cl)ccc2Cl)nc1NC1CCNCC1 | 0
3 | Cl.Cn1ccc(-c2cccc(Nc3ccnc4cc(-c5nccs5)ccc34)c2)n1 [GW525701] | 0
4 | CC(C)(C)OC(=O)NC1CCCN(c2cc(-c3ccc4c(N)n[nH]c4c3)nc(N)n2)C1 (stereo not drawn) [GSK2286096] | 0
5 | Cn1ccc2ncnc(Nc3ccc(Oc4cccc(Cl)c4)c(Cl)c3)c21 | 1
6 | O=C(Nc1ccccc1)Nc1ccc(Oc2ccc3nccn3n2)cc1 | 0
7 | CSc1nn2c(=O)cc(N3CCOCC3)nc2n1Cc1cccc(Cl)c1Cl [GSK2347225] | 0
8 | COC(=O)c1cccc(NC(=O)NCCNc2ccnc(Nc3ccc(F)cc3)n2)c1 [GSK1379883] | 0
9 | CCn1c(-c2ccncc2)nc2cnccc21 [SB-735216] | 11
10 | Fc1cccc(COc2ccc(Nc3ncnc4cc[nH]c34)cc2Cl)c1 | 11
11 | O=C(Nc1n[nH]c2nc(-c3ccco3)c(Br)cc12)c1ccc(CN2CCCC2)cc1.O=C(O)[C@H](O)[C@@H](O)C(=O)O [SB-742352] | 8
12 | CCC(CC)(CC)n1cnc2c(N)ncnc21 [SKF-97620] | 13
13 | O=C(CCO)NCCn1ccc2ncnc(Nc3ccc(Oc4cccc(C(F)(F)F)c4)c(Cl)c3)c21 | 0
14 | OCCOCCn1ccc2ncnc(Nc3ccc(Oc4cccc(Cl)c4)c(Cl)c3)c21 | 0
15 | Clc1cccc(-c2nc(Nc3ccncc3)c3ccccc3n2)c1 [GW873004] | 1
16 | COc1ccc(NC(=O)c2ccc(-c3cc(-c4nnc(C)o4)ccc3C)cc2)cc1 [GW595885] | 0
17 | O=C(Nc1ccccc1F)NC1CCN(c2ccnc(Nc3ccc(F)cc3)n2)C1 (stereo not drawn) [GSK1379722] | 0
18 | Nc1nc(-c2ccc3c(N)n[nH]c3c2)cc(N2CCCCC2)n1 [GSK2228768] | 0

Row | Compound | %Inh [%]
19 | CN1CCC(n2cnc(-c3ccc(F)cc3)c2-c2ccnc(NC3CCNCC3)n2)CC1 [SB-229482] | 0
20 | Clc1cc(Nc2ncnc3cc[nH]c23)ccc1OCc1ccccn1 | 11
21 | COc1cc2c(Nc3cccc(NC(=O)c4ccccc4)c3)ncnc2cc1OCCCN1CCOCC1 [GSK223810] | 0
22 | CCc1nc(-c2cccc(N(C)S(=O)(=O)c3ccccc3)c2)c(-c2ccnc(Nc3ccc(N4CCN(C(C)=O)CC4)nc3)n2)s1 [GSK1645895] | 0
23 | Cc1ccc(O)cc1Nc1cc(C(F)(F)F)nc2ccc(-c3ccncc3)cc12 [GW630823] | 0
24 | c1ccc(-c2ccc3c(-c4ccnc(Nc5ccc6c(c5)OCCO6)n4)cnn3n2)cc1 [GW818941] | 0
25 | CSc1ccc(NC2=C(c3ccccc3Cl)C(=O)NC2=O)cc1 [SB-342411] | 0
26 | CS(=O)(=O)CCNCc1ccc(-c2ccc3ncnc(Nc4ccc(OCc5ccccc5)c(Cl)c4)c3c2)o1.Cl [GW574783] | 0
27 | COc1cc2ncnc(Nc3ccc(OCc4ccccc4Br)c(Cl)c3)c2cc1OC.Cl [GI261590] | 0
28 | CC(C)N1CCC(n2cnc(-c3ccc(F)cc3)c2-c2ccnc(N)n2)CC1 [SB-223132] | 0
29 | Cn1cc(-c2ccc3c(c2)CCN3C(=O)Cc2cccc(C(F)(F)F)c2)c2c(N)ncnc21 [GSK2606414] | 0
30 | COc1ccc(Nc2nccc(N3CCC(NC(=O)c4cccc(NC(C)=O)c4)C3)n2)cc1 (stereo not drawn) [GSK1379732] | 0
31 | Nc1nc(-c2ccc3c(N)n[nH]c3c2)cc(N2CCC[C@@H](C(=O)Nc3ccccc3)C2)n1.O=C(O)C(F)(F)F.O=C(O)C(F)(F)F [GSK2288359] | 0
32 | CN1c2ccc(-c3ccc(C(=O)NCCO)cc3)cc2-c2[nH]ncc2S1(=O)=O | 49
33 | N#Cc1ccc(Oc2ccc(Nc3ncnc4cc[nH]c34)cc2Cl)cc1 | 8
34 | Cl.c1ccc(Cn2ncc3cc(Nc4ncnc5ccccc45)ccc32)cc1 [GW273749] | 0
35 | Nc1nccc2scc(-c3ccc4c(c3)CCN4C(=O)Cc3cc(F)ccc3F)c12 [GSK2587663] | 0
36 | Nc1nc(-c2cccnc2)c(-c2ccnc3ccccc23)s1 [GW684083] | 0
